RBX1-CUL1 inh: inhibitors of human ROC1-CUL1 ubiquitin ligase activity | 140,000 compounds, 0.6% hits | inhibition, % at 10 µM | AID 1347404, 2020 | E3 ubiquitin-protein ligase RBX1 (Homo sapiens) + Cullin-1 (Homo sapiens), P62877+Q13616 | in vitro K48 di-Ub FRET, acceptor:donor ratio, 45 min; in the data active = inhibition above about 25%
Target sequence (P62877 whole entry, looked up): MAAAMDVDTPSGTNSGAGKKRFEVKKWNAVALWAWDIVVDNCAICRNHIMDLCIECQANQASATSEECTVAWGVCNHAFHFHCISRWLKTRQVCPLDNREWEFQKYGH
Target sequence (Q13616 whole entry, looked up): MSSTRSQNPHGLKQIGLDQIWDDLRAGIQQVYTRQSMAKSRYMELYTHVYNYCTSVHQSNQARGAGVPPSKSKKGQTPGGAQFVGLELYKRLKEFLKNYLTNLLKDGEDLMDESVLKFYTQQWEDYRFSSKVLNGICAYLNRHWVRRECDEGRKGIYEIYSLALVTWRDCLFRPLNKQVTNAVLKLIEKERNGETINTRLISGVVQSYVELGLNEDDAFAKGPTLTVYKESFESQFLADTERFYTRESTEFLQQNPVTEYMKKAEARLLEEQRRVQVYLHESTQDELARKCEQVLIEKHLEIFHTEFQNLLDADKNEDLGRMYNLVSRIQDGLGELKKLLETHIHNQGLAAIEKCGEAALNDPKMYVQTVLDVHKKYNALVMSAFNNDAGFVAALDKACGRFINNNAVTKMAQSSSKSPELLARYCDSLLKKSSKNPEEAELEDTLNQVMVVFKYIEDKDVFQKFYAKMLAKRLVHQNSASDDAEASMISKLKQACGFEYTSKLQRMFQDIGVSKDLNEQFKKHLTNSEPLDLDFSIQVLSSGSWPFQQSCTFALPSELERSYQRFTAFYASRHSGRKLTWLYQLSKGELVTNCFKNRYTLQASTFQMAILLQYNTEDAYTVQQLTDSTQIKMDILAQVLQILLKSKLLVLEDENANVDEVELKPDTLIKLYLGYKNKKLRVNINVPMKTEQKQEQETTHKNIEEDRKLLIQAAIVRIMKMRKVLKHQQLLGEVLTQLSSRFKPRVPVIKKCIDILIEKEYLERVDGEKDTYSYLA
Of the large screens only hits and unclear results are named; the others gave an inactive call. This is one part of a sample in which hits are shown more often than they occur.

CCOc1ccc(N2C(=O)/C(=C/c3cccn3C)C(=O)NC2=S)cc1	none
O=C1NN(c2cccc(Cl)c2)C(=O)/C1=C\c1cc(Br)ccc1O	none
O=C(Nc1ccccc1)c1sc2cc3c(cc2c1Cl)OCO3	none
CCOc1ccc(C2C(C(=O)c3cc4ccccc4o3)C(=O)C(=O)N2c2nnc(SCc3ccccc3F)s2)cc1OC (configuration not stated)	none
CCOCC(=O)Nc1nc2ccc(C)cc2s1	none
O=C(C1CCC(O)CC1)N1CCC(C2CCN(Cc3cccc(F)c3F)CC2)C1 (configuration not stated)	none
CCOC(=O)c1ccc(NN2C(=O)c3ccc(Br)cc3C2=O)c([N+](=O)[O-])c1	none
COCCn1c(-c2ccccn2)nc2cc(NC(C)=O)cc(C(=O)N(C)Cc3ccc(F)cc3)c21	none
Cc1c(/C=C2/C(=O)NC(=S)N(c3cccc(Cl)c3Cl)C2=O)c2ccccc2n1C	none
CN(C)C(c1ccccc1)(c1ccccc1)c1ccccc1	none
O=S(=O)(Cc1ccc(F)cc1)Nc1ccc(F)cc1F	none
CC(C)c1ccc(/C=C/c2nc(N)[nH]c(=O)c2[N+](=O)[O-])cc1	none
CCc1ccc(N2C(=O)/C(=C/c3cccn3C(C)(C)C)C(=O)NC2=S)cc1	none
Cc1cc(/C=C2\C(=O)NC(=S)N(c3ccc(Cl)cc3)C2=O)c(C)n1-c1ccc(Cl)cc1	none
Brc1nsc(SCSc2nc(Br)ns2)n1	RBX1-CUL1 inh 33
Nc1cc(S(=O)(=O)O)cc(C(=O)O)c1O	none
Cc1ccc(C(=O)NCC(c2ccc3c(c2)OCO3)N2CCOCC2)cc1C (configuration not stated)	none
O=C(O)c1ccc(N2N=C(c3ccccc3)/C(=C/c3ccccc3)C2=O)cc1	none
CCc1ccc(C2N(c3ccc(C)cc3)N=C(C(C)=O)N2c2ccc(F)cc2)cc1 (configuration not stated)	none
CCC(C)NC(=O)C1CCN(Cc2cccc(C)c2)CC1 (configuration not stated)	none
Cc1ccccc1N1C(=O)/C(=C/c2cccn2-c2cccc(C(=O)O)c2)C(=O)NC1=S	RBX1-CUL1 inh 102.3
O=C1Oc2cccnc2C(=O)C1C(c1ccc(Cl)cc1)C1C(=O)Oc2cccnc2C1=O (configuration not stated)	RBX1-CUL1 inh 38
O=C(Nc1ccc2nc(SCCOc3ccccc3Cl)sc2c1)c1ccc2c(c1)OCO2	none
COc1cc(CO)cc(Br)c1OCC(=O)O	none
Cn1nnnc1Sc1ccc(Cl)cc1[N+](=O)[O-]	none
CN1C(=O)/C(=C\c2ccc(-c3ccccc3C(=O)O)o2)SC1=S	none
CN1c2ccccc2N(C)C1c1cccs1	none
COc1cccc(/C=C2/C(=O)NC(=O)N(c3cc(C)cc(C)c3)C2=O)c1O	none
O=C1C(=O)N(c2nnc(SCc3ccc(Cl)cc3)s2)C(c2cccc(O)c2)C1C(=O)c1cc2ccccc2o1 (configuration not stated)	none
O=C(CSc1ccccc1)N1CCC(N2CCC(C(=O)N3CCCC3)CC2)CC1	none
O=C1C=CC2(C=C1)OC(=O)c1ccccc1O2	RBX1-CUL1 inh 29
CC(=O)c1coc2ccc3ccccc3c2c1=O	none
N#Cc1ccccc1-c1ccc(/C=C2/SC(=O)NC2=O)o1	none
CCN=C1CC=C(Br)C=C(C(=O)/C=C/c2ccc(N(C)C)cc2)C1=O	none
Cc1oc(-c2ccc(NC(=O)Cc3ccccc3)cc2)nc1CNC(=O)CCC(C)C	none
COc1cc(/C=C2\SC(=O)N(c3ccc(Cl)cc3)C2=O)cc(Cl)c1O	RBX1-CUL1 inh 63.2
Cc1nn(C)cc1/C=C1\SC(=S)NC1=O	none
COc1cc(/C=C/c2nn(-c3ccc(Br)cc3)c3c(=O)ccccc23)cc(OC)c1OC	none
Cc1cc(C)n(C(=O)c2cccnc2Cl)n1	none
CCOC(=O)c1c(C)[nH]c(CCC(=O)Nc2ccccc2OCC)c1C	none
CCOc1ccc(-c2cn3c(n2)sc2cc(C(=O)NCCCN4CCCCC4)ccc23)cc1	none
Cc1ncc2c(c1-c1noc(-c3scc4c3CCCC4)n1)CCNC2	none
O=C(O)c1cccc(NC(=O)c2ccc3c(c2)C(=O)N(C2CCCCC2)C3=O)c1	RBX1-CUL1 inh 26.5
CC(=O)/C(C#N)=C/c1ccc(C#N)o1	none
O=C1NC(=S)N(c2ccc(Cl)cc2)C(=O)/C1=C/c1cccn1-c1cccc(C(=O)O)c1	RBX1-CUL1 inh 25.4
O=C1NN(c2ccc(F)cc2)C(=O)/C1=C/c1ccccc1O	none
Cc1ccc2c(c1)C(=O)C(C(c1ccc(Cl)cc1Cl)C1C(=O)Oc3ccc(C)cc3C1=O)C(=O)O2 (configuration not stated)	RBX1-CUL1 inh 56
O=C(Nc1cc2nc3ccccc3nc2cc1NC(=O)c1cccc([N+](=O)[O-])c1)c1cccc([N+](=O)[O-])c1	none
Cc1ccc(Nc2c([N+](=O)[O-])cc(C(=O)O)cc2[N+](=O)[O-])cc1C	none
CC(=O)c1ccccc1-c1ccccc1C(C)=O	none
CC(=O)C1C(=O)Oc2c(ccc3ccccc23)C1=O (configuration not stated)	RBX1-CUL1 inh 40
CCOC(=O)COc1c(I)cc(/C=C2/SC(=Nc3ccc(OC)cc3)NC2=O)cc1OC	none
CC(=O)N1/C(=C/c2ccccc2O)C(=O)c2cc(Br)ccc21	none
CCOC(=O)c1c2c(n3ccccc13)C(=O)c1ccccc1C2=O	none
CCOC(=O)C1Sc2ccccc2Oc2ccccc21 (configuration not stated)	none
CC1=Nc2nc(SCc3ccccc3F)nn2C(c2cccc(F)c2)C1C(=O)Nc1cccnc1 (configuration not stated)	none
CN=C1CC=C(Br)C=C(C(=O)/C=C/c2ccc3c(c2)OCO3)C1=O	none
O=C(c1ccccc1)c1ccccc1Nc1nc(Cl)nc(Cl)n1	none
COc1ccc(C)cc1NC(=O)C(Cc1ccccc1)NS(=O)(=O)c1ccc(Br)s1 (configuration not stated)	none
CCOC(=O)c1c(-c2ccco2)csc1NC(=O)CSc1cc(C)c2ccccc2n1	RBX1-CUL1 inh 91
COc1ccc(/C=C2/C(=O)NC(=S)N(c3ccccc3)C2=O)cc1C(=O)O	none
CCOC(=O)C1=CN(c2ccc(F)cc2)C=C(C(=O)OCC)C1c1cccc(Cl)c1	none
CC(C)(C)c1ccc(S(=O)(=O)c2cnc(SCC(=O)Nc3ccc(F)c(Cl)c3)[nH]c2=O)cc1	none
O=C(Nc1ccc2oc(-c3cccnc3)nc2c1)c1ccc(-c2ccccc2)o1	none
Cc1ccc(/C=C/C(=O)Nc2cccnc2)o1	RBX1-CUL1 inh 44.7
CC1=NN(c2ccc(C)cc2)C(O)C1 (configuration not stated)	RBX1-CUL1 inh 75.0
CCOC(=O)c1c(C)sc(-c2c(-c3cc(C)ccc3C)[nH]c3c2c(=O)[nH]c(=O)n3C)c1O	RBX1-CUL1 inh 49.0
CN1C(=O)N(C)C2(O)c3ccccc3C(=O)C12O (configuration not stated)	none
CN1C(=O)C(c2cccc(Cl)c2)C(=O)c2ccccc21 (configuration not stated)	none
Cc1ccc2c(c1)C(=O)CC(O)(C(F)(F)F)O2 (configuration not stated)	none
Cc1cc(C)nc(NS(=O)(=O)c2ccc(NC(=O)Nc3ccc(Cl)cc3)cc2)n1	RBX1-CUL1 inh 25
O=C1C(=O)/C(=C/c2ccccc2)CCC/C1=C/c1ccccc1	none

Compound activity: PubChem, Pan Lab, Icahn School of Medicine at Mount Sinai
